Results reported in PubChem BioAssay (NCI).
The panel holds about 79,000 compounds, 15% with a hit somewhere; the sample as a whole holds those more often. A number with no mark means an inactive call. Calls of active or inactive are those of the source. No stated cut-off is given here; in the data, active means growth inhibition above about 70%; inactive means the rest.

Assays:
[1] = NCI Yeast Anticancer Drug Screen. Data for the rad50 strain (AID 155);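 further: 0% = growth of vehicle-only cultures of the same strain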; settings: S. cerevisiae rad50 strain growth inhibition, stronger effect = higher value
Procedure, shortened: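 DNA repair mutant yeast, compound exposure, growth read-out; inhibition is taken relative to vehicle.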

[2] = NCI Yeast Anticancer Drug Screen. Data for the mec2-1 strain (AID 157); settings: S. cerevisiae mec2-1 strain, stronger effect = higher value
Procedure, shortened: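 Test agents were screened against the mec2-1 yeast strain, with defined DNA repair or cell cycle alteration. Growth was scored as inhibition against vehicle-only controls.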

[3] = NCI Yeast Anticancer Drug Screen. Data for the sgs1 mgt1 strain (AID 161);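 further: 0% = growth of cultures given vehicle only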; settings: S. cerevisiae sgs1 mgt1 strain, stronger effect = higher value
Procedure, shortened: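 Genetically altered yeast, compound exposure, growth inhibition relative to vehicle.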

[4] = NCI Yeast Anticancer Drug Screen. Data for the cln2 rad14 strain (AID 165);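 further: 0% = growth equal to vehicle treated cultures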; settings: S. cerevisiae cln2 rad14 strain, stronger effect = higher value
Procedure, shortened: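 Growth of compound-exposed yeast (cln2 rad14 genotype) measured and expressed as inhibition relative to vehicle.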

[5] = NCI Yeast Anticancer Drug Screen. Data for the bub3 strain (AID 167); settings: S. cerevisiae bub3 mutant strain, stronger effect = higher value
Procedure, shortened: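 In this screen, a yeast mutant lacking normal mitotic checkpoint function is challenged with compound. Relative growth versus vehicle gives the inhibition value.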

[6] = NCI Yeast Anticancer Drug Screen. Data for the mlh1 rad18 strain (AID 175); settings: S. cerevisiae mlh1 rad18 strain growth inhibition, stronger effect = higher value
Procedure, shortened: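 In this whole-cell yeast screen, a strain with altered DNA damage repair is challenged with compound, and its growth is measured against matched vehicle-treated controls.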

[7] = at 5.0 µM (retest, dose inferred, filed as 0.5)
[8] = at 50.0 µM (retest, dose inferred, filed as 5.0)

Structure (SMILES)	growth inhibition [1, 7]	growth inhibition [1, 8]	growth inhibition ([1]; at 50.0 µM)	growth inhibition [2, 7]	growth inhibition [2, 8]	growth inhibition ([2]; at 50.0 µM)	growth inhibition [3, 7]	growth inhibition [3, 8]	growth inhibition ([3]; at 50.0 µM)	growth inhibition [4, 7]	growth inhibition [4, 8]	growth inhibition ([4]; at 50.0 µM)	growth inhibition [5, 7]	growth inhibition [5, 8]	growth inhibition ([5]; at 50.0 µM)	growth inhibition [6, 7]	growth inhibition [6, 8]	growth inhibition ([6]; at 50.0 µM)
CCN1/C(=C/C(C)=C/c2sc3ccccc3[n+]2CC)Sc2ccccc21	98% (active)	97% (active)	92% (active)	97% (active)	100% (active)	94% (active)	98% (active)	100% (active)	94% (active)	97% (active)	99% (active)	93.7% (active)	98% (active)	99% (active)	92.8% (active)	98% (active)	99% (active)	92% (active)
c1cc2cc(Cc3ccc4[nH]ccc4c3)ccc2[nH]1	21%	26%	12.2%	21%	36%	11.4%	25%	19%	13%	16%	10%	-1.1%	12%	16%	43.2%	32%	41%	92.2% (active)
CC(=O)CCCOC(C)=O	63%	78% (active)	14.7%	22%	40%	-5.8%	77% (active)	78% (active)	7.85%	10%	22%	24.6%	62%	86% (active)	-0.55%	45%	75% (active)	31.6%
CCC=Nc1c(O)cc(-c2ccccc2)n(C)c1=O	36%	71% (active)	73.2% (active)	35%	75% (active)	11.9%	40%	92% (active)	70.8% (active)	35%	45%	16.3%	35%	93% (active)	70% (active)	47%	94% (active)	60.5%
C1=C(c2ccccc2)CCc2c1ccc1ccccc21	5%	-8%	-3.45%	-6%	3%	-10.8%	1%	16%	0%	-9%	-10%	4.35%	7%	10%	16%	-1%	21%	5.7%
CNC(=S)/N=c1/sc([N+](=O)[O-])c(C)n1C	-26%	-4%	65.5%	-6%	0%	12.5%	-7%	7%	67.7%	-33%	-14%	-1.95%	-4%	5%	44.9%	-20%	-12%	54.8%
CC(=O)O[C@H]1CC[C@]2(C)C34OC3C[C@]3(C)[C@@H](C(C)=O)CC[C@H]3[C@]43C=C[C@@]2(C1)C1C(=O)OC(=O)C13 (stereo not given in full)	10%	60%	88.2% (active)	6%	45%	89.9% (active)	5%	48%	75.9% (active)	0%	34%	84.2% (active)	2%	42%	92.4% (active)	-2%	85% (active)	93.2% (active)
O=[N+]([O-])/C(C(Cl)=C(Cl)Cl)=C(/Sc1ccccc1)N1CCCCC1	-3%	97% (active)	84.9% (active)	3%	95% (active)	88.5% (active)	-17%	93% (active)	77.6% (active)	-7%	95% (active)	85.2% (active)	-19%	96% (active)	86.1% (active)	-3%	96% (active)	77.9% (active)
Cc1ccc(O)c(Cc2cccc(Cl)c2)c1	-2%	99% (active)	99.3% (active)	-7%	99% (active)	99.5% (active)	-2%	99% (active)	99.5% (active)	-21%	99% (active)	99% (active)	-22%	99% (active)	99.3% (active)	0%	99% (active)	99.2% (active)
COc1cc(C(c2cc3c(cc2O)OCO3)N2CCOCC2)ccc1O (stereo not given)	2%	25%	44.8%	-4%	46%	57.5%	-2%	27%	73% (active)	1%	3%	47.6%	-4%	25%	42.9%	-5%	34%	50.5%
